Among all 5,500 compounds or so, about 2,000 (36%) were called active. Roughly 18% stayed inconclusive and do not appear here. Cut-off read from the data, not from the text of the source: active = normalized growth mostly below about 0.91 (no sharp cut-off); inconclusive = no clear call, values can overlap the other calls; inactive = mostly above about 0.92. Some of the results follow.
Test: chemical genetic growth profiling, strain panel (AID 1159580);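 note: tested at 20 µM; growth read once vehicle control cultures reached saturation at 30 °C; 1 = growth at the plate median or of vehicle wells; lower values mean less growth of the strain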
Conditions: growth OD

Measured: normalized growth

CCC(=O)c1c(O)cc(O)cc1O
inactive: S. cerevisiae deletion strains, locus YKL009W, strain mrt4, active compounds read low 1.03 | S. cerevisiae deletion strains, locus YKL068W, active compounds read low 0.989 | S. cerevisiae deletion strains, locus YKL085W, strain MDH1 (second series), active compounds read low 0.986 | S. cerevisiae deletion strains, locus YKL085W, strain MDH1, active compounds read low 0.986 | S. cerevisiae deletion strains, locus YKL160W, strain elf1, active compounds read low 0.972 | S. cerevisiae deletion strains, locus YKL190W, strain CNB1, active compounds read low 1 | S. cerevisiae deletion strains, locus YKR001C, strain vps1, active compounds read low 0.959 | S. cerevisiae deletion strains, locus YKR026C, strain gcn3, active compounds read low 0.992 | S. cerevisiae deletion strains, locus YKR091W, strain srl3, active compounds read low 0.988 | S. cerevisiae deletion strains, locus YLL001W, strain dnm1, active compounds read low 0.99 | S. cerevisiae deletion strains, locus YLL026W, active compounds read low 0.999 | S. cerevisiae deletion strains, locus YLL041C, strain sdh2, active compounds read low 0.985 | S. cerevisiae deletion strains, locus YLR027C, strain aat2, active compounds read low 0.987 | S. cerevisiae deletion strains, locus YLR039C, strain RIC1, active compounds read low 0.938 | S. cerevisiae deletion strains, locus YLR058C, strain SHM2, active compounds read low 1 | S. cerevisiae deletion strains, locus YLR102C, strain apc9, active compounds read low 0.979 | S. cerevisiae deletion strains, locus YLR113W, strain HOG1, active compounds read low 0.974 | S. cerevisiae deletion strains, locus YLR221C, strain rsa3, active compounds read low 1.01 | S. cerevisiae deletion strains, locus YLR258W, strain gsy2, active compounds read low 0.996 | S. cerevisiae deletion strains, locus YLR262C, strain YPT6 (second series), active compounds read low 1.01 | S. cerevisiae deletion strains, locus YLR262C, strain YPT6, active compounds read low 0.991 | S. cerevisiae deletion strains, locus YLR268W, strain sec22, active compounds read low 0.968 | S. cerevisiae deletion strains, locus YLR320W, strain mms22, active compounds read low 1.01 | S. cerevisiae deletion strains, locus YLR330W, strain CHS5, active compounds read low 1 | S. cerevisiae deletion strains, locus YLR342W, strain FKS1 (second series), active compounds read low 1 | S. cerevisiae deletion strains, locus YLR342W, strain FKS1, active compounds read low 0.978 | S. cerevisiae deletion strains, locus YLR357W, strain rsc2, active compounds read low 0.968 | S. cerevisiae deletion strains, locus YLR370C, strain arc18, active compounds read low 0.981 | S. cerevisiae deletion strains, locus YLR371W, strain rom2, active compounds read low 0.982 | S. cerevisiae deletion strains, locus YLR384C, strain iki3, active compounds read low 0.98 | S. cerevisiae deletion strains, locus YLR418C, strain cdc73, active compounds read low 0.94 | S. cerevisiae deletion strains, locus YML016C, strain PPZ1, active compounds read low 0.999 | S. cerevisiae deletion strains, locus YML032C, strain rad52, active compounds read low 0.981 | S. cerevisiae deletion strains, locus YML120C, strain ndi1, active compounds read low 0.991 | S. cerevisiae deletion strains, locus YML124C, strain tub3, active compounds read low 0.978 | S. cerevisiae deletion strains, locus YMR058W, strain fet3, active compounds read low 0.978 | S. cerevisiae deletion strains, locus YMR078C, strain ctf18, active compounds read low 0.976 | S. cerevisiae deletion strains, locus YMR125W, strain sto1, active compounds read low 0.985 | S. cerevisiae deletion strains, locus YMR129W, active compounds read low 0.988 | S. cerevisiae deletion strains, locus YMR205C, strain PFK2, active compounds read low 0.998 | S. cerevisiae deletion strains, locus YMR223W, strain ubp8, active compounds read low 0.978 | S. cerevisiae deletion strains, locus YMR231W, strain pep5, active compounds read low 0.991 | S. cerevisiae deletion strains, locus YMR263W, strain SAP30, active compounds read low 1.01 | S. cerevisiae deletion strains, locus YMR307W, strain GAS1, active compounds read low 1.01 | S. cerevisiae deletion strains, locus YNL067W, strain RPL9B, active compounds read low 1.01 | S. cerevisiae deletion strains, locus YNL071W, strain lat1, active compounds read low 0.995 | S. cerevisiae deletion strains, locus YNL128W, strain TEP1, active compounds read low 1.01 | S. cerevisiae deletion strains, locus YNL153C, strain GIM3, active compounds read low 1.02 | S. cerevisiae deletion strains, locus YNL183C, strain NPR1, active compounds read low 0.953 | S. cerevisiae deletion strains, locus YNL209W, strain ssb2, active compounds read low 0.992 | S. cerevisiae deletion strains, locus YNL233W, strain BNI4, active compounds read low 0.988 | S. cerevisiae deletion strains, locus YNL248C, strain rpa49, active compounds read low 1 | S. cerevisiae deletion strains, locus YNL250W, strain rad50, active compounds read low 0.981 | S. cerevisiae deletion strains, locus YNL271C, strain bni1, active compounds read low 0.979 | S. cerevisiae deletion strains, locus YNL298W, strain CLA4, active compounds read low 0.973 | S. cerevisiae deletion strains, locus YNL307C, strain MCK1, active compounds read low 0.991 | S. cerevisiae deletion strains, locus YNL322C, strain KRE1 (second series), active compounds read low 0.97 | S. cerevisiae deletion strains, locus YNL322C, strain KRE1, active compounds read low 1.01 | S. cerevisiae deletion strains, locus YNR049C, strain mso1, active compounds read low 0.987 | S. cerevisiae deletion strains, locus YNR052C, strain pop2, active compounds read low 0.983 | S. cerevisiae deletion strains, locus YOL006C, strain TOP1, active compounds read low 1.12 | S. cerevisiae deletion strains, locus YOL012C, strain htz1 0.785 | S. cerevisiae deletion strains, locus YOL147C, strain pex11, active compounds read low 0.97 | S. cerevisiae deletion strains, locus YOR001W, strain rrp6, active compounds read low 1.02 | S. cerevisiae deletion strains, locus YOR061W, strain CKA2, active compounds read low 1.01 | S. cerevisiae deletion strains, locus YOR069W, strain VPS5, active compounds read low 1 | S. cerevisiae deletion strains, locus YOR070C, strain gyp1, active compounds read low 0.985 | S. cerevisiae deletion strains, locus YOR080W, strain dia2, active compounds read low 0.981 | S. cerevisiae deletion strains, locus YOR083W, strain WHI5, active compounds read low 0.983 | S. cerevisiae deletion strains, locus YOR106W, strain vam3, active compounds read low 0.987 | S. cerevisiae deletion strains, locus YOR136W, strain idh2, active compounds read low 0.984 | S. cerevisiae deletion strains, locus YOR144C, strain elg1, active compounds read low 0.986 | S. cerevisiae deletion strains, locus YOR184W, strain ser1, active compounds read low 0.992 | S. cerevisiae deletion strains, locus YOR231W, strain MKK1, active compounds read low 1.01 | S. cerevisiae deletion strains, locus YOR265W, strain rbl2, active compounds read low 0.982 | S. cerevisiae deletion strains, locus YOR270C, strain vph1, active compounds read low 1.04 | S. cerevisiae deletion strains, locus YOR290C, strain snf2, active compounds read low 0.973 | S. cerevisiae deletion strains, locus YOR316C, strain cot1, active compounds read low 0.984 | S. cerevisiae deletion strains, locus YPL051W, strain arl3, active compounds read low 0.973 | S. cerevisiae deletion strains, locus YPL055C, strain LGE1, active compounds read low 1.02 | S. cerevisiae deletion strains, locus YPL078C, strain atp4, active compounds read low 0.996 | S. cerevisiae deletion strains, locus YPL106C, strain sse1, active compounds read low 0.938 | S. cerevisiae deletion strains, locus YPL240C, strain hsp82, active compounds read low 0.991 | S. cerevisiae deletion strains, locus YPL241C, strain CIN2, active compounds read low 0.996 | S. cerevisiae deletion strains, locus YPL256C, strain CLN2, active compounds read low 0.997 | S. cerevisiae deletion strains, locus YPR119W, strain clb2, active compounds read low 0.971 | S. cerevisiae deletion strains, locus YPR141C, strain kar3, active compounds read low 0.974 | S. cerevisiae deletion strains, locus YPR163C, strain tif3, active compounds read low 0.991 | S. cerevisiae deletion strains, locus YPR167C, strain met16, active compounds read low 0.98 | S. cerevisiae deletion strains, strain wtn01, active compounds read low 0.978 | S. cerevisiae strains, strain wild type, active compounds read low 1.01

From PubChem BioAssay AID1159580 (chemical genetic matrix, 2015)
